Compound activity (PubChem)
In the library only some 1.1% were active in any assay of this set; here they are far more common.
HTT aggregate – inhibitors of mutant huntingtin aggregate formation in PC12 cells. PC12 HttQ103-GFP aggregates, Acumen cytometry, 40 h. Potency, µM (highest dose often 46.1 µM), most hits filed as inhibitors. 1.1% of 220,000 active; note: nearly all actives have a fitted effect of over 60% in size
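Using laser scanning cytometry, GFP-positive aggregates were counted after lysis of PC12 cells induced with 100 nM tebufenozide to express HTT exon 1 Q103–GFP. Compounds were tested in titration.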
IDH1 R132H inh – inhibitors of human mutant IDH1 R132H | IDH1-R132H enzyme, NADPH consumption, diaphorase/resazurin fluorescence | 0.093% of 390,000 active | O75874 | Potency, µM (highest dose often 76.6 µM), usual class: inhibitors; note: nearly all actives have a fitted effect of over 65% in size
Target sequence (O75874 whole entry R132H, stated change not applied): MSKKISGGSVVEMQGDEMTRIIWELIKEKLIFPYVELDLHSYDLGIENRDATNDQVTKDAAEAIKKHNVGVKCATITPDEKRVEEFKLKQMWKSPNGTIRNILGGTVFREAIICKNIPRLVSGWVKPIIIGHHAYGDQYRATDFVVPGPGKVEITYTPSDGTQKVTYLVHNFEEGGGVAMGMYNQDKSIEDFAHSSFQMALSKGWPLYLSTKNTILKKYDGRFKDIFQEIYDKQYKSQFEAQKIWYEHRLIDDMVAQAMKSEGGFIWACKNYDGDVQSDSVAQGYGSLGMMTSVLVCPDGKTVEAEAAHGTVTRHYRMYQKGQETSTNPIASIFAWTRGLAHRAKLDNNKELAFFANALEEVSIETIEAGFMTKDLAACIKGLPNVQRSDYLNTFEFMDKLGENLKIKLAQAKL
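IDH1-R132H (0.5 ug/mL dispensed) in pH 7.5 Tris buffer was preincubated 30 min with compound, then given a substrate mix of 0.016 mM NADPH and 2 mM alpha-KG for 80 min at room temperature; remaining NADPH was read by diaphorase/resazurin fluorescence.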
NPSR antagonist – blocks cAMP signaling of the human neuropeptide S receptor. Q6W5P4. CHO-NPSR cells, cAMP TR-FRET, antagonist mode. Potency, µM (doses to about 38.3 µM), actives largely listed as inhibitors. 1% of 220,000 active; note: nearly all actives have a fitted effect of over 50% in size
HTT cytoprotect – Huntington cell model cytoprotection by ATP luminescence; 0.14% of 230,000 active; PC12 HTT-Q103 induced, cytoprotection, ATP luminescence, 40 h; Potency, µM (highest dose often 56.4 µM), actives largely listed as activators; AID 1471; note: nearly all actives have a fitted effect of over 45% in size
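Stable PC12 Q103-GFP cells in serum-supplemented, phenol red-free DMEM; induction by tebufenozide at 100 nM final; compound dose series; cell viability quantified luminescently from ATP.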
AT treatment – potential ataxia-telangiectasia treatment; F2112 A-T fibroblasts, KAP-1 phosphorylation AlphaLISA; neocarzinostatin DNA damage 30 min before lysis; Potency, µM (series often up to 57.5 µM), usual class: activators; 0.19% of 320,000 active; note: nearly all actives have a fitted effect of over 45% in size
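ATM-like activity read as KAP-1 phosphorylation via AlphaLISA donor/acceptor antibody pairs after lysis and 6 hr at 25C. Cells were ATM-null patient fibroblasts (F2112, hTERT), dosed 60 min, then exposed to the DSB inducer NCS for 30 min.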
Large screens that a line does not name were inactive; ! = not active in a repeat. Calls come from the whole dose curve; as a rule, active = well fitted curve in the direction sought with a large enough effect; inconclusive = small, poorly fitted or top-dose-only effect, or another doubt; inactive = no such curve, though single readings can be large; an effect the other way counts as inactive or inconclusive.

Cc1ccc(S(=O)(=O)C(CNC(=O)C(=O)NCCc2ccc(Cl)cc2)c2cccs2)cc1 (configuration not stated)	none (no result: HTT aggregate, NPSR antagonist, HTT cytoprotect, AT treatment)
O=C(CN1C(=O)COc2ccc(S(=O)(=O)Nc3ccccc3)cc21)NCc1ccccc1Cl	none (no result: HTT aggregate, NPSR antagonist, HTT cytoprotect, AT treatment)
O=C(N/N=C/c1cc2c3c(c1O)CCCN3CCC2)c1ccccc1O	HTT aggregate 0.89µM (no result: HTT cytoprotect)
Cc1ccc2nc(N3C(=O)C(O)=C(C(=O)c4cc5ccccc5o4)C3c3cccs3)sc2c1 (configuration not stated)	none
CNCCCCCCCCSc1nc(C(C)C)ccc1C(=O)c1cccs1	none (no result: HTT aggregate, IDH1 R132H inh, NPSR antagonist, AT treatment)
CCN(CC)c1ccc(N=Cc2ccccc2[N+](=O)[O-])cc1	none (no result: HTT cytoprotect)
Cc1cccc(NC(=O)N2CCC(CN3CCCCCC3)CC2)c1C	none (no result: HTT aggregate, NPSR antagonist, HTT cytoprotect, AT treatment)
N#C/C(=C/c1ccc(N2CCCCCC2)o1)c1ccc(F)cc1	none (no result: HTT aggregate, NPSR antagonist, HTT cytoprotect, AT treatment)
COc1ccc(CNC(=O)c2c(C)nc3ccccn23)cc1	HTT aggregate 25µM
O=C1CN2CCN(CC2)CC(=O)Nc2ccc(cc2)S(=O)(=O)c2ccc(cc2)NC(=O)CN2CCN(CC2)CC(=O)Nc2ccc(cc2)S(=O)(=O)c2ccc(cc2)N1	none (no result: HTT aggregate, IDH1 R132H inh, NPSR antagonist, AT treatment)
COC(=O)c1c(Oc2ccc(C(C)=O)cc2)nnc(-c2ccccc2)c1-c1ccccc1	none (no result: HTT aggregate, NPSR antagonist, HTT cytoprotect, AT treatment)
CCOC(=O)c1c(CSc2ccsc2)n(C)c2cc(Br)c(O)c(CN(C)C)c12	NPSR antagonist 13µM, AT treatment 8.9µM
COC(=O)[C@@]1(Cc2ccc(OC)cc2)[C@H]2c3cc(C(=O)N4CCCC4)n(CCc4ccc(O)c(O)c4)c3C[C@H]2CN1C(=O)c1ccccc1	HTT cytoprotect 11.2µM (no result: HTT aggregate, IDH1 R132H inh, NPSR antagonist, AT treatment)
CC1=C(CO)C(=O)OC([C@@H](C)C2CC[C@H]3C4C[C@H]5O[C@]56[C@@H](O)C=CC(=O)[C@]6(C)C4CC[C@]23C)C1 (some centres not stated)	HTT aggregate inconclusive, NPSR antagonist 5.01µM, HTT cytoprotect 3.55µM
Cc1cc(S(=O)(=O)C(CNC(=O)c2ccc(OC(C)C)cc2)c2cccs2)ccc1F (configuration not stated)	none (no result: HTT aggregate, NPSR antagonist, HTT cytoprotect, AT treatment)
COc1cccc(Cn2c(CNS(=O)(=O)c3ccc(F)c(Cl)c3)nc3cccnc32)c1	none (no result: HTT aggregate, NPSR antagonist, HTT cytoprotect, AT treatment)
CCOC(=O)Nc1nc(-c2ccccc2)c(C)s1	none (no result: HTT aggregate, IDH1 R132H inh, NPSR antagonist, AT treatment)
CN(C/C=C/c1ccccc1)Cc1cccc2ccccc12	AT treatment 39.8µM (no result: HTT aggregate, NPSR antagonist, HTT cytoprotect)
Cc1cccc(-c2nc(CSCC(=O)N3CCN(Cc4ccc5c(c4)OCO5)CC3)c(C)o2)c1	HTT aggregate 10µM
FC(F)(F)c1cccc(N2CCN(C(=S)NC3CCCC3)CC2)c1	HTT aggregate inconclusive
Cc1cc(N2C(=O)C(O)=C(C(=O)c3ccc(C)o3)C2c2cccs2)no1 (configuration not stated)	NPSR antagonist 7.94µM
O=C(CN1CCOCC1)n1c2ccccc2c2ccccc21	HTT aggregate 2.82µM
CCc1c(C)nc2c(Br)cccc2c1SCCC#N	none
Oc1c(C(Nc2ccccn2)c2ccccn2)ccc2cccnc12 (configuration not stated)	HTT aggregate 2.82µM, NPSR antagonist inconclusive
COc1ccc2c(=O)c(C)c(-c3ccccc3)oc2c1CN(C)C	none (no result: IDH1 R132H inh, NPSR antagonist, AT treatment)
COC(=O)C1=C(C)NC(C)=C(C(=O)OCCN2CCN(C(c3ccccc3)c3ccccc3)CC2)C1c1cccc([N+](=O)[O-])c1 (configuration not stated)	none (no result: IDH1 R132H inh, NPSR antagonist, AT treatment)
NNC(=O)Cc1cccnc1	none (no result: HTT aggregate, IDH1 R132H inh, NPSR antagonist, AT treatment)
CCC(C(=O)O)C1OC(C(C)C(O)C(C)C(=O)C(CC)C2OC3(C=CC(O)C4(CCC(C)(C5CCC(O)(CC)C(C)O5)O4)O3)C(C)CC2C)C(C)CC1C (configuration not stated)	HTT aggregate 1.8µM (no result: IDH1 R132H inh, NPSR antagonist, AT treatment)
N#C/C(=C\c1cc([N+](=O)[O-])ccc1Cl)C(N)=O	HTT cytoprotect 1.3µM
Oc1cccc2ccc(Nc3ccccn3)nc12	HTT aggregate 3.55µM
CC1CCC(C(C)[C@H]2CCC3C4CC(=O)C5C[C@@H](O)CC[C@]5(C)C4CC[C@@]32C)=NC1 (some centres not stated)	none (no result: HTT aggregate, IDH1 R132H inh, NPSR antagonist, AT treatment)
Cc1ccc(C2=NN(CC(=O)NCCCN(CC(C)C)CC(C)C)C(=O)CC2)cc1	none (no result: HTT aggregate, NPSR antagonist, HTT cytoprotect, AT treatment)
Cc1cccc(Nc2ncnc(N)c2[N+](=O)[O-])n1	HTT aggregate inconclusive
FC(F)(F)c1cccc(N2CCN(C(=S)NC3CCCCC3)CC2)c1	HTT aggregate 22µM
CC(C)N(Cc1ccccc1)C(=O)Cn1ncc2c([nH]c3ccccc32)c1=O	none (no result: HTT aggregate, NPSR antagonist, HTT cytoprotect, AT treatment)
COc1cc(O)c(CC=C(C)C)c(O)c1C(=O)CCc1ccc(O)cc1	none
COC(=O)[C@@]1(Cc2ccc(OC)cc2)[C@H]2c3cc(C(=O)N4CCCC4)n(Cc4ccc(Cl)c(C(F)(F)F)c4)c3C[C@H]2CN1C(=O)c1ccccc1	HTT cytoprotect 10µM (no result: HTT aggregate, IDH1 R132H inh, NPSR antagonist, AT treatment)
N#C/C(=C/c1ccc(N2CCCCC2)o1)C(=O)Nc1ccc2ccccc2c1	HTT aggregate 2.51µM
Cc1ccc(C(C(=O)NC2CCCC2)N(C(=O)Cc2cccs2)c2ccc3c(c2)OCCO3)cc1 (configuration not stated)	IDH1 R132H inh inconclusive, NPSR antagonist inconclusive
Cn1c(-c2ccccc2)nc2cnccc21	AT treatment 20µM
Cc1cc(C)c2nc(N3C(=O)C(O)=C(C(=O)c4ccco4)C3c3ccc(O)cc3)sc2c1 (configuration not stated)	IDH1 R132H inh 46.5µM (no result: HTT aggregate, NPSR antagonist, HTT cytoprotect)
O=C(Nc1cccc(S(=O)(=O)N2CCCCC2)c1)Nc1ccc(Cl)cc1Cl	HTT aggregate 14.1µM, NPSR antagonist inconclusive
COCCn1c(C(=O)N2CCCC2)cc2c1C[C@H]1CN(C(=O)c3ccccc3)[C@@](Cc3ccccc3)(C(=O)OC)[C@@H]21	none (no result: HTT aggregate, IDH1 R132H inh, NPSR antagonist, AT treatment)
CCn1c(Cl)c(C=O)s/c1=N\S(=O)(=O)c1ccccc1	HTT aggregate 1.41µM, NPSR antagonist 10µM
c1ccc(Nc2ccccc2Nc2ccccn2)nc1	HTT cytoprotect inconclusive
